Bioassay records from PubChem.
Hits are enriched below; roughly 2.4% of the tested compounds scored in any of these assays.
Cruzain Triton: blocks cruzain activity in presence of Triton detergent. AID 1478. P25779. 200,000 compounds, 0.43% hits. purified cruzain, Z-FR-AMC fluorescence, 0.01% Triton. Potency, µM, for the others: max response, negative = inhibition, most hits filed as inhibitors;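 note: plate controls were neutral wells for no effect and buffer without enzyme for full effect; nearly all actives have a fitted effect of over 40% in size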
Target sequence (P25779 123-467 limits assumed): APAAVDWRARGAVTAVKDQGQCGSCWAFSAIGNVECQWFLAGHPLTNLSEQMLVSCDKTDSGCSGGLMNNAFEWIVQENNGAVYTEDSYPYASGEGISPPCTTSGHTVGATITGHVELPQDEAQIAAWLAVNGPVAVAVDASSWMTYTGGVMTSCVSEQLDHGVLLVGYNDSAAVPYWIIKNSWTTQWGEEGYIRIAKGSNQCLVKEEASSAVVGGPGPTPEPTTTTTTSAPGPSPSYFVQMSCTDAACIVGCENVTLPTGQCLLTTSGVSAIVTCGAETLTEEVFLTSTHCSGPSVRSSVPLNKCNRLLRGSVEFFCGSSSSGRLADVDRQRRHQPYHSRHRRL
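Sodium acetate buffer (100 mM, pH 5.5) containing 5 mM DTT and 0.01% Triton X-100 hosted 1.5 nM cruzain and test compound for 15 min at room temperature. Cleavage of 2 uM Z-FR-AMC was then tracked by fluorescence.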
Cruzain noTriton: cruzain (T. cruzi) inhibition without detergent; purified cruzain, Z-FR-AMC fluorescence, no detergent; Potency, µM, for inactives: max response, negative = inhibition, actives largely listed as inhibitors; 200,000 compounds, 2.3% hits;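 note: plate controls were enzyme without inhibitor for no effect and buffer without enzyme for full effect; nearly all actives have a fitted effect of over 40% in size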
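Purified cruzain at 1.5 nM, pre-incubated 15 min with compound at room temperature in 100 mM sodium acetate pH 5.5, 5 mM DTT, 0.00005% Triton X-100. Reaction started with 2 uM Z-FR-AMC; AMC fluorescence increase over 60 s gives rate.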
The depositor's hits bear a star; ? = inconclusive; ! = a repeat was not active. Calls come from the whole dose curve; as a rule, active = well fitted curve in the direction sought with a large enough effect; inconclusive = small, poorly fitted or top-dose-only effect, or another doubt; inactive = no such curve, though single readings can be large; an effect the other way counts as inactive or inconclusive. Potency is the fitted concentration of half-maximal effect.

SMILES	Cruzain Triton	Cruzain noTriton
O=c1c(N2CCN(c3cccc(Cl)c3)CC2)csc2ccc(Cl)cc12	-10.9%	-11.0%
Cc1nn(-c2ccccc2)c(C)c1/C=N/Nc1nc2ccccc2[nH]1	?	25.1µM*
COCCCNC(=O)CSc1nc2nc(C)c(Cc3ccccc3Cl)c(C)n2n1	-1.0%	5.5%
COc1ccccc1Nc1nc(-c2sc(NC(=O)c3cccc(Cl)c3)nc2C)cs1	10.6%	7.94µM*
CCN(CC)CCNC(=O)c1c2c(nc3ccccc13)C(=O)N(C1CCCCC1)C2	-3.2%	-7.7%
O=c1[nH]cnc2scc(-c3cccs3)c12	-1.6%	3.6%
COc1cccc(Cc2nc3ccccc3nc2SCC(=O)NCCc2ccccc2)c1	-4.0%	0.9%
Cc1cnc(CNc2ccnc(-c3ccccc3C)n2)cn1	-2.3%	1.8%
Cc1ccc(C(=O)NCCc2sc(C)nc2C)cc1	25.1µM*	?
CC(C)COC(=O)c1ccccc1C(=O)OCC(C)C	1.4%	-1.0%
COc1cc(/C=N/NC(=S)N/N=C/c2cc(OC)c(OC)c(OC)c2)cc(OC)c1OC	14.1µM*	?
Nc1c2c(nc3sc4c(c13)CCCC4)CCCCCC2	-16.9%	25.1µM*
Cc1ccc(C(c2nnnn2C2CCCC2)N2CCc3ccccc32)cc1 (stereo not drawn)	-6.0%	31.6µM*
CC1CC(C)CN(c2ccc(-n3cnnn3)cc2[N+](=O)[O-])C1 (stereo not drawn)	-5.5%	3.1%
COc1ccc(-c2nc(-c3ccccc3)nc(Cl)c2C#N)cc1	6.0%	-0.5%
CC1(C)OC[C@@H]2O[C@H](n3cnc4c(N)nc(Cl)nc43)[C@@H](OS(C)(=O)=O)[C@@H]2O1	5.5%	5.6%
COC(=O)c1scc(-c2ccc(C)cc2)c1S(=O)(=O)Nc1ccc(F)cc1F	-7.8%	-9.8%
CC1CCc2nc(NC(=O)c3ccc(S(=O)(=O)N4CCCc5ccccc54)cc3)sc2C1 (stereo not drawn)	-4.6%	7.94µM*
Cc1ccccc1C1CC(=O)Oc2cc(C)c(Cl)c(C)c21 (stereo not drawn)	-2.1%	6.8%
N#Cc1c(Sc2ncc(C(F)(F)F)cc2Cl)nsc1C/C=N\OCc1c(F)cccc1Cl	-5.9%	3.98µM*
CC(C)CC(=O)Nc1cccc2c1C(=O)N(c1ccccc1)C2=O	-6.7%	-17.6%
CC1=NN2C(=N)/C(=C\c3ccc(SCc4ccccc4)o3)C(=O)N=C2S1	-0.9%	7.94µM*
CC1CCN(S(=O)(=O)c2ccc3c(c2)N(CC(=O)NC(C)(C)C)C(=O)CS3)CC1	-0.7%	-0.1%
CCOc1ccccc1NC(=O)COC(=O)c1cn(CC)c2nc(C)ccc2c1=O	-2.3%	-1.0%
O=C(/C=C/c1ccc(N2CCCCC2)c([N+](=O)[O-])c1)c1ccc(S(=O)(=O)N2CCCC2)cc1	-5.5%	31.6µM*
SMILES	Cruzain Triton	Cruzain noTriton
CCCOc1ccc(CNC(=O)c2cc3ccccn3n2)cc1	-7.4%	5.8%
CCOCCOC(=O)c1ccc2c(c1)N(Cc1ccccc1C#N)C(=O)c1ccccc1S2(=O)=O	-2.6%	-0.7%
Oc1c(C=C2N=c3ccccc3=N2)sc(=S)n1C1CCCCC1	-3.8%	12.6µM*!
O=C(COC(=O)Cc1ccsc1)NC1CCCCCC1	5.1%	6.7%
C[C@@]1(C(NC(=O)c2cccs2)c2ccc(-c3ccccc3)cc2)C[C@H]1C1CCCCC1 (stereo partly drawn)	3.5%	3.98µM*
CC1CC(=O)N(CC(=O)Nc2ccc(F)cc2F)c2ccccc2S1 (stereo not drawn)	-3.0%	1.7%
NC(=O)c1cn(-c2ccccc2)nc1-c1cc2ccccc2oc1=O	-3.2%	-0.8%
Cc1ccc(C)c(NC(=O)CSc2nnc([C@@H](N)Cc3c[nH]c4ccccc34)o2)c1	?	25.1µM*
CC(C)c1ccc(-c2c(C#N)c(N)nc(SCC(=O)N3CCCCC3)c2C#N)cc1	3.8%	25.1µM*
Cc1cccc(-n2c(=O)c3c(c4cc(C)ccc4n3C)n(C)c2=O)c1	0.1%	-2.7%
CCc1ccc(/C=N/NC(=O)c2cc(C3CC3)nc3ccc(Br)cc23)s1	2.6%	25.1µM*
CCOC(=O)c1ccc(NC(=O)CCn2c(=O)c3cccn3c3cccnc32)cc1	-5.1%	5.0%
Cc1c(Cl)cccc1Nc1sc(C(=O)c2ccccc2)c(N)c1S(=O)(=O)c1ccccc1	-4.7%	?
CCc1nnc(NC(=O)CCc2ccc(C)o2)s1	0.7%	-2.8%
CCC(Oc1ccccc1)C(=O)Nc1ccc(-c2nnc(-c3ccco3)o2)cc1 (stereo not drawn)	-6.6%	8.8%
COc1cccc(/C=N/NC(=O)c2ccc(=O)n(C)c2)c1O	-3.2%	-12.2%
COC(=O)C(C(=O)OC)[C@@H](NC(=O)OCc1ccccc1)c1ccccc1	0.0%	-15.7%
CCNc1nc(NC(C)(C)C)nc(N2CCCC2)n1	0.1%	-13.8%
COc1ccc(-c2oc3ncn4nc(COc5ccccc5)nc4c3c2-c2ccc(OC)cc2)cc1	-9.8%	3.98µM*
